For test [1], the system named is PRMT1 (protein arginine N-methyltransferase 1). The test can be described thus: small molecules binding arginine methyltransferase PRMT1 – biochemical, small-molecule microarray, 635 nm fluorescence, primary screen (AID 1088).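 Also: binding of Prmt1 protein to compounds spotted on small-molecule microarray slides.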 To be noted: higher = more signal.
A short description of test [2]: growth effects on S. cerevisiae YJM789 – YJM789 clinical isolate, OD600, 24 h, basal, primary screen (AID 1089).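 Also: growth of clinical yeast isolate S. cerevisiae YJM 789 seeded 1000 cells per well; test concentration not given here.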 To be noted: higher = more signal, called active from +8 up or from −8 down.
Test [3] can be described thus: S. pombe growth modifiers, basal conditions – strain 972, OD600, 24 h, no modulator, primary screen (AID 1090).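 Also: basal condition with compound alone and no growth modifier present; test concentration not given here.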 Conditions: S. pombe 972 growth, higher = more signal, called active from +8 up or from −8 down.
The nature of test [4]: budding yeast growth modifiers under rapamycin – strain BY4716, OD600, 96 h, primary screen (AID 1091). Also: test concentration not given here. Conditions: S. cerevisiae BY4716 + rapamycin, higher = more signal, called active from +8 up or from −8 down.
Test [5] has as its target Torsin-1A-interacting protein 2 (Homo sapiens) (UniProt Q8NFQ8). Description: small molecules binding lysate-expressed LULL1 – cell lysate, human LULL1 lysate, 635/667 nm fluorescence, primary screen (AID 1092).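 Also: probe is lysate of COS7 cells overexpressing human LULL1; score merges per-feature 667 nm fluorescence with signal-to-noise.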 To be noted: small-molecule microarray, hLULL1 lysate binding, 635 nm fluorescence; higher = more signal.
A short description of test [6]: optical density change of DRC41 E. coli – strain DRC41, OD650, 24 h, E. coli filamentation project, primary screen (AID 1093).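 Also: MC1000 strain lacking acrAB efflux and sulA so SOS filamentation is blocked; test concentration not given here.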 Conditions: E. coli DRC41 growth, higher = more signal, called active from +8 up or from −8 down.
The nature of test [7]: probe aLefty2 binding to arrayed compounds – biochemical, biotinylated probe, 635/667 nm fluorescence, primary screen (AID 1094).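 Also: score merges spot fluorescence near 667 nm with spot signal-to-noise ratio.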 To be noted: small-molecule microarray, higher = more signal.
The subject of test [8] is Noggin (protein binding on small-molecule microarray). Description: small molecules binding Noggin protein – biochemical, 635/667 nm fluorescence, primary screen (AID 1095).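 Also: score merges 667 nm feature fluorescence with signal to noise over triplicate slides.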 To be noted: 635 nm fluorescence, higher = more signal.
The target in test [9] is Neurogenic locus notch homolog protein 3 (Homo sapiens) (UniProt Q9UM47). The test can be described thus: small molecules binding NOTCH3 protein – biochemical, 635/667 nm fluorescence, primary screen (AID 1096). Conditions: small-molecule microarray, 635 nm fluorescence, higher = more signal.
Chain of Neurogenic locus notch homolog protein 3 (Homo sapiens) (Q9UM47 whole entry, looked up): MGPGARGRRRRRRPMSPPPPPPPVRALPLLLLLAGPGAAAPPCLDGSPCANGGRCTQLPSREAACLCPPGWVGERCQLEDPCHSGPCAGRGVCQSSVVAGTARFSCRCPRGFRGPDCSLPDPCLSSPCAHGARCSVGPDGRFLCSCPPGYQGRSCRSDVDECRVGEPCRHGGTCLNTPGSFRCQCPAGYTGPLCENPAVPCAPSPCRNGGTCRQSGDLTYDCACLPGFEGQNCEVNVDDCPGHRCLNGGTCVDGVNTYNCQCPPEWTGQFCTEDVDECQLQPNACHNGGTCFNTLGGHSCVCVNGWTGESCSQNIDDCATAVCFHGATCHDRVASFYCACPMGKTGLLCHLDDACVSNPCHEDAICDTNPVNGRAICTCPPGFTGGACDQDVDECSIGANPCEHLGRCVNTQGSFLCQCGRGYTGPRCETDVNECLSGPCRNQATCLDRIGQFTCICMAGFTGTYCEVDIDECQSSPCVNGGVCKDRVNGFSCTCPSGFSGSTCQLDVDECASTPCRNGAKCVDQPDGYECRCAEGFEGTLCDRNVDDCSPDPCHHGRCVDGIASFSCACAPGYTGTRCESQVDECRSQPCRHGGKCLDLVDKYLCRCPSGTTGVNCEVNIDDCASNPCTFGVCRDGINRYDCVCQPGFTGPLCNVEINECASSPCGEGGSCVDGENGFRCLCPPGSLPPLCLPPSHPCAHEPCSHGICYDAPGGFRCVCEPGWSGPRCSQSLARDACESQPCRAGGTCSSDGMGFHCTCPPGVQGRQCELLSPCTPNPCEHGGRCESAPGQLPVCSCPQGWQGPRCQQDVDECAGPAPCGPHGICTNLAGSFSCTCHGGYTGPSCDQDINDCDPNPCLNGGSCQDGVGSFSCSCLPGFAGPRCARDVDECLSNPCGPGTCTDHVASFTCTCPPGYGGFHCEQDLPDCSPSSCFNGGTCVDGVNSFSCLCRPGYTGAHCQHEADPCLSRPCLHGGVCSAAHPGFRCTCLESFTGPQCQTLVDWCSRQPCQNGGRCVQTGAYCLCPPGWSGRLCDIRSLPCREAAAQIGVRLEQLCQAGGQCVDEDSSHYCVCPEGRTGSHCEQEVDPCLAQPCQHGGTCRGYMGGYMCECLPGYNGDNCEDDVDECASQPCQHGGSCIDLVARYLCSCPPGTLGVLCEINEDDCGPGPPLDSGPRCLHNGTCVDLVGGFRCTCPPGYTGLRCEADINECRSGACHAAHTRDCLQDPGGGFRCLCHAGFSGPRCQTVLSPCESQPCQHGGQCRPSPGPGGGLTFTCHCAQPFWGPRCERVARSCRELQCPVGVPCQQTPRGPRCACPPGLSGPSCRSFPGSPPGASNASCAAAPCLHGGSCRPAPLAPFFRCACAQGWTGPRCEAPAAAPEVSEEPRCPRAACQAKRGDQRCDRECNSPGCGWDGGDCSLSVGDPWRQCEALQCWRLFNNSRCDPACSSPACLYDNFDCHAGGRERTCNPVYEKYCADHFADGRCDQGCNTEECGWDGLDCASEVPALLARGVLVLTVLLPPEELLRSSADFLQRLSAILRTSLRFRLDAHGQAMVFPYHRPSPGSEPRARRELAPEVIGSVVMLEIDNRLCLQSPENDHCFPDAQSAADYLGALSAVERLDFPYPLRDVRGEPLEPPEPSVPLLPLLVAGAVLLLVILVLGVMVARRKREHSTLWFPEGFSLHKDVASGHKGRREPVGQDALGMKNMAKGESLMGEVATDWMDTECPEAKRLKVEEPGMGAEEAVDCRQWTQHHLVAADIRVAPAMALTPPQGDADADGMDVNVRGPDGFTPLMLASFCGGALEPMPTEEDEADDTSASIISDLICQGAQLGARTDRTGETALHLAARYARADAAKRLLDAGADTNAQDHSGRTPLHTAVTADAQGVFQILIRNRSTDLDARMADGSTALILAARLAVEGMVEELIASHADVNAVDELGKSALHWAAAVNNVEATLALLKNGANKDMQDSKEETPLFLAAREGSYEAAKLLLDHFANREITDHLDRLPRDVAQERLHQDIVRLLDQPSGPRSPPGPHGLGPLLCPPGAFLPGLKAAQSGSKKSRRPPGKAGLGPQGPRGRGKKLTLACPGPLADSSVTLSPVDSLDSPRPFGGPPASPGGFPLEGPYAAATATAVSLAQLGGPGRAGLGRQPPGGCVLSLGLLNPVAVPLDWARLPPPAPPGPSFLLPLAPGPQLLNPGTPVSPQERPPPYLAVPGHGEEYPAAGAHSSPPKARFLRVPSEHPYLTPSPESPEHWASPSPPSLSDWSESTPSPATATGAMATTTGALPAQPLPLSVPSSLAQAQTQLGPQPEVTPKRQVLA
Test [10] can be described thus: probe aEGFR binding to arrayed compounds – biochemical, biotinylated probe, 635/667 nm fluorescence, primary screen (AID 1097).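 Also: probe is a biotinylated anti-EGFR antibody binding compounds printed on slides; score combines fluorescence near 667 nm and signal to noise of each spot.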 To be noted: small-molecule microarray, higher = more signal.
For test [11], the system named is Plasmodium falciparum Sir2 (PF13_0152, Sir2A). Description: Plasmodium falciparum Sir2A binding compounds – biochemical, small-molecule microarray, 635 nm fluorescence, primary screen (AID 1098).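 Also: score merges spot fluorescence intensity with its signal-to-noise ratio.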 Conditions: fluorescence 635 nm, higher = more signal.
Test [12] in a line: probe aDKK1 binding to arrayed compounds – biochemical, biotinylated probe, 635/667 nm fluorescence, primary screen (AID 1099).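 Also: score merges 667nm spot fluorescence with signal to noise across triplicate slides; reference of the scale not given here.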 To be noted: small-molecule microarray, higher = more signal.
Test [13] in a line: probe aCHRDL2 binding to arrayed compounds – biochemical, biotinylated probe, 635/667 nm fluorescence, primary screen (AID 1100). To be noted: small-molecule microarray, higher = more signal.
The nature of test [14]: change in splice reporter luminescence, either direction, cell-based, HEK293, spliceosome inhibition project, primary screen (AID 1101).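 Also: HEK293 cells carrying a splicing-competent luciferase reporter gene; test concentration not given here.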 Conditions: HEK293 splicing luciferase reporter, 24 h, higher = more signal, called active from +8 up or from −8 down.
Test [15] concerns the target Fibroblast growth factor 10 (Homo sapiens) (UniProt O15520). Description: compounds binding fibroblast growth factor 10 – biochemical, small-molecule microarray, 635 nm fluorescence, primary screen (AID 1102). To be noted: FGF10 binding, fluorescence 635 nm, higher = more signal.
In test [16] the test system is glycogen synthase kinase-3 (GSK3A per assay name; protocol says GSK3B). Description: compounds binding glycogen synthase kinase-3 – biochemical, small-molecule microarray, 635 nm fluorescence, GSK3A, primary screen (AID 1103). Also: the record names both GSK3A and GSK3B. Conditions: fluorescence 635 nm, higher = more signal.
The target in test [17] is Epidermal growth factor receptor (Homo sapiens) (UniProt P00533). The test can be described thus: compounds binding epidermal growth factor receptor – biochemical, small-molecule microarray, 635 nm fluorescence, primary screen (AID 1104).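 Also: score merges 667 nm emission intensity with spot signal to noise over triplicate slides.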 Conditions: EGFR binding, higher = more signal.
Chain of Epidermal growth factor receptor (Homo sapiens) (P00533 whole entry, looked up): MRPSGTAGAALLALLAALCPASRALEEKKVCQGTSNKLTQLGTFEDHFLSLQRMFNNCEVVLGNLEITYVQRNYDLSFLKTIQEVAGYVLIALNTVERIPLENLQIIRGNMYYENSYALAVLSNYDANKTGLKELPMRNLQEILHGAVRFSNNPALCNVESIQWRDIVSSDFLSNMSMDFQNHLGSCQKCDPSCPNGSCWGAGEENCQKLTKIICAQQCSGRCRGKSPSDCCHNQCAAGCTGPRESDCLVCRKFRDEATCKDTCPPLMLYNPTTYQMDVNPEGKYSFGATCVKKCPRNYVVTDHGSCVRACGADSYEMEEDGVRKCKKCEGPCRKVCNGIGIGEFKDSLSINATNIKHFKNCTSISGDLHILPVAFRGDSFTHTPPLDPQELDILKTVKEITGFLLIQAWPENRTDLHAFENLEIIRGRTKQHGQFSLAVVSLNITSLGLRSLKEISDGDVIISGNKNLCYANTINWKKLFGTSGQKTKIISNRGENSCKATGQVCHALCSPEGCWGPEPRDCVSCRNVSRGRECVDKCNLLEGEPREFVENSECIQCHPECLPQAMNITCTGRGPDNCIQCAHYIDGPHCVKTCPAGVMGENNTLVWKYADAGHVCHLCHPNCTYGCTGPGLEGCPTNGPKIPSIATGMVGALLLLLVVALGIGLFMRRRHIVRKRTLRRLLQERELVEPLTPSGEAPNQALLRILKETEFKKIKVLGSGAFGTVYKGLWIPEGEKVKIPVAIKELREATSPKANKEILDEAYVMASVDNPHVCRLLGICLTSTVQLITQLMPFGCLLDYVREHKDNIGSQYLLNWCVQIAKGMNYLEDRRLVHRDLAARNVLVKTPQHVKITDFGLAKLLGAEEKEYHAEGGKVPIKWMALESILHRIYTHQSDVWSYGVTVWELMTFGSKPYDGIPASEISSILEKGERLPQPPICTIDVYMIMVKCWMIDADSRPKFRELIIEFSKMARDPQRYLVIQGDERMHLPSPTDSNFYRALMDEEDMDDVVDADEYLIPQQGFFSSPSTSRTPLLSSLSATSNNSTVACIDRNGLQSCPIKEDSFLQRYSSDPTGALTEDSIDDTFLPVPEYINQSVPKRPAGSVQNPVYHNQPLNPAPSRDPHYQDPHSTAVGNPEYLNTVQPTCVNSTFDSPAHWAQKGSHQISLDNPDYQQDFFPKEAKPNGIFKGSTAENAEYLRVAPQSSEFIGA
Test [18] concerns the target Follistatin-related protein 3 (Homo sapiens) (UniProt O95633). The test can be described thus: compounds binding follistatin-related protein 3 – biochemical, small-molecule microarray, 635 nm fluorescence, primary screen (AID 1105).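 Also: score merges emission near 667 nm and signal to noise per printed spot across three slides.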 Conditions: FSTL3 binding, higher = more signal.
The target in test [19] is Dickkopf-related protein 1 (Homo sapiens) (UniProt O94907). Description: small molecules binding DKK1 protein – biochemical, small-molecule microarray, 635 nm fluorescence scan, primary screen (AID 1106).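 Also: score merges emission near 667 nm with signal to noise over three replicate slides.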 Conditions: higher = more signal.
Chain of Dickkopf-related protein 1 (Homo sapiens) (O94907 whole entry, looked up): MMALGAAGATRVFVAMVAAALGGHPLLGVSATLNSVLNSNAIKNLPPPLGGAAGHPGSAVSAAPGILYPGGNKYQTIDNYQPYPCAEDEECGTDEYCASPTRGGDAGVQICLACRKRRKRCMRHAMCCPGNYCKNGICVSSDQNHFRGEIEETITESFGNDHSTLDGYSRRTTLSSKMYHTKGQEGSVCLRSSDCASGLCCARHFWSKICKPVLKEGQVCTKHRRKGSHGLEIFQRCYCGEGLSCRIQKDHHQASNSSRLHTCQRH
For test [20], the system named is Inhibin beta A chain (activin A). Description: small molecules binding activin A – biochemical, small-molecule microarray, 635 nm fluorescence scan, primary screen (AID 1107).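 Also: mouse activin A protein probed at 4.33 µg/mL on printed slides; score merges bound-protein fluorescence near 667 nm with spot signal-to-noise.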 To be noted: INHBA, higher = more signal.

The record followed here is PubChem BioAssay.

Calls of active or inactive are those of the source.

Chain of Follistatin-related protein 3 (Homo sapiens) (O95633 whole entry, looked up): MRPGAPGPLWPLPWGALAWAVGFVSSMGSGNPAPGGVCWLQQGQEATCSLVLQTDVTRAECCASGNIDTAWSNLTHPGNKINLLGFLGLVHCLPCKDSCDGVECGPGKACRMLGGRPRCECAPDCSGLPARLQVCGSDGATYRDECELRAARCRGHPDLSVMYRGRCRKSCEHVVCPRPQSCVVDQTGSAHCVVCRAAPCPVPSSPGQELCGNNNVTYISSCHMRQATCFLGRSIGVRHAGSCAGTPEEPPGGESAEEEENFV
Chain of Torsin-1A-interacting protein 2 (Homo sapiens) (Q8NFQ8 whole entry, looked up): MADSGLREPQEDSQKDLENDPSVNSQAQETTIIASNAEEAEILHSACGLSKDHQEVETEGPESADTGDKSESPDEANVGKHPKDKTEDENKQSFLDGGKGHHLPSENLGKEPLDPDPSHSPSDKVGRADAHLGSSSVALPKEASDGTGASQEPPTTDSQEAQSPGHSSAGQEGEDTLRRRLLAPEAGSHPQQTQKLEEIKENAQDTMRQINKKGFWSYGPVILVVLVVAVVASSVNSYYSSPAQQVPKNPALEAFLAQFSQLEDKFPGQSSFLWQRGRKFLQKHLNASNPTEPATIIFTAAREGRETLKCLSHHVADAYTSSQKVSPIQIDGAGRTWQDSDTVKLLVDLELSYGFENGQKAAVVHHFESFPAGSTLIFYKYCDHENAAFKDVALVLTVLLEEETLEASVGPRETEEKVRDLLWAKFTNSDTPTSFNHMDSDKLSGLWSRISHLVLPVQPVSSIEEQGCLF
Chain of Fibroblast growth factor 10 (Homo sapiens) (O15520 whole entry, looked up): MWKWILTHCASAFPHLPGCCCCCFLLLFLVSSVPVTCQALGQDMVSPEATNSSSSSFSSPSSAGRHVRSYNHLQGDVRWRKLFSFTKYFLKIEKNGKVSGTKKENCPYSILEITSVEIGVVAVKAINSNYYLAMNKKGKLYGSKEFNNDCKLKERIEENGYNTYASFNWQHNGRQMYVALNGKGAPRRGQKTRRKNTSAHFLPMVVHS

`CO[C@H]1O[C@H](CO)[C@@H](OC(=O)Nc2ccc3c(c2)OCO3)[C@H](OC(=O)Nc2ccc3c(c2)OCO3)[C@@H]1OC(=O)Nc1ccc2c(c1)OCO2`: the composite z-score in [1] is 1.54; in test [5] it was 3.44; in test [7], 0.0909; in [8] it was 0.643; in test [9], 1.03; in [10], -0.039. The composite z-score in [11] worked out at 1.33; in test [12], 0.203; in test [13], 0.195; in test [15], 1.39; in [16], 1.23; in test [17], 0.273. For the same compound, the composite z-score is 1.41 in test [18], 0.378 in test [19] and 0.762 in [20]. Further, the z-score in [2] was 1.15 (inactive); in [3] it was 1.37 (inactive); in test [4] it was 5.69 (inactive); in test [6] it was 0.508 (inactive); in [14], -0.714 (inactive).

As to `COc1cc2c(cc1O)C=[N+](Cc1sc3ccccc3c1Cl)CC2`, the composite z-score in [1] was 0.286; in [5] it was -0.0121; in [7], 0.0216; in test [8], 0.346; in test [9], -0.119; in [10] it was -0.126. For the same compound, the composite z-score was 0.209 in test [11]; 0.0295 in test [12]; 0.494 in test [13]; -0.0275 in test [15]; 0.0717 in test [16]; 0.454 in [17]. Moreover, the composite z-score in [18] is -0.0687; in test [19], 0.396; in test [20], 1.19. Further, the z-score in [2] was -1.02 (inactive); in [3], -15.5 (active); in [4], -1.31 (inactive); in test [6] it was 0.461 (inactive); in test [14], 0.134 (inactive).

On to `COc1cccc(C)c1NC(=O)O[C@H]1[C@H](OC(=O)Nc2ccc3c(c2)OCO3)[C@@H](OC(=O)Nc2ccc3c(c2)OCO3)[C@@H](OC)O[C@@H]1CO`, for which the composite z-score in test [1] is 1.54; in test [5] it was 3.58; in [7] it was 0.218; in [8], 1.4; in [9], 1.04; in test [10], -0.0031. For the same compound, the composite z-score worked out at 0.264 in test [11]; 0.18 in test [12]; 0.232 in [13]; 1.46 in test [15]; 1.35 in test [16]; 0.603 in test [17]. Also, the composite z-score worked out at 1.44 in [18], 0.708 in test [19] and 0.724 in test [20]. Moreover, the z-score in test [2] was 1.94 (inactive); in test [3], 2.2 (inactive); in test [4] it was 8.01 (active); in [6] it was 1.23 (inactive); in test [14], -0.23 (inactive).

For `CCCCCCCCCC(O)C1C=CC2C(=O)N(c3ccccc3)C(=O)C2N1Nc1cc(OC)c(OC)c(OC)c1` (stereo not given), the composite z-score in test [1] was 0.619; in [5], 2.23; in test [7], -0.163; in [8], -0.344; in test [9], 0.631; in test [10], -0.0978. The composite z-score was 1.04 in test [11]; -0.0249 in test [12]; 0.662 in [13]; -0.4 in test [15]; -0.214 in test [16]; -0.381 in [17]. In addition, the composite z-score in test [18] is -0.246; in test [19], -1.12; in test [20], 0.655. The z-score in test [2] is 1.13 (inactive); in [3], 0.441 (inactive); in test [4], -0.236 (inactive); in [6], -3.91 (inactive); in test [14], -0.901 (inactive).

`[N-]=[N+]=Nc1ccccc1[C@@H]1OC(c2ccc(OCCCO)cc2)=N[C@]1(Cc1ccccc1)C(=O)N1CCCCC1`: the composite z-score in test [1] is 1.53; in [5] it was 3.27; in test [7], 0.0277; in [8] it was 0.847; in test [9], 1.04; in [10], 0.001. In addition, the composite z-score in test [11] was 1.16; in test [12], 0.374; in [13] it was 0.711; in test [15], 1.43; in [16] it was 0.769; in test [17], 0.332. The composite z-score in test [18] is 1.07; in test [19] it was -0.0165; in [20], 0.441. For the same compound, the z-score in [2] is -0.286 (inactive); in test [3], -0.487 (inactive); in test [4] it was 1.49 (inactive); in test [6] it was 0.27 (inactive); in [14], 0.745 (inactive).
